The source of these data is PubChem BioAssay (NCI).

Assay [1] can be described thus: NCI Yeast Anticancer Drug Screen. Data for the rad50 strain (AID 155).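 Further: 0% = growth of vehicle-only cultures of the same strain.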 The conditions noted are these: S. cerevisiae rad50 strain growth inhibition; at 50.0 µM; active compounds read high. An outline of the steps:
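Yeast carrying a defined DNA repair defect were exposed to test compounds, and growth was compared with vehicle-treated controls to give percent inhibition.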

Assay [2] is described as follows: NCI Yeast Anticancer Drug Screen. Data for the mec2-1 strain (AID 157). Particulars: S. cerevisiae mec2-1 strain, at 50.0 µM, active compounds read high. The gist of the method:
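Mutant yeast (mec2-1) grown with compound; growth inhibition relative to vehicle control reported.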

The nature of assay [3]: NCI Yeast Anticancer Drug Screen. Data for the sgs1 mgt1 strain (AID 161).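 Further: 0% = growth of cultures given vehicle only.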 The conditions noted are these: S. cerevisiae sgs1 mgt1 strain, at 50.0 µM, active compounds read high. An outline of the steps:
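This yeast growth screen uses a strain with defined DNA-repair lesions; compound-treated growth is compared with vehicle-treated growth.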

Assay [4] in a line: NCI Yeast Anticancer Drug Screen. Data for the cln2 rad14 strain (AID 165).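 Further: 0% = growth equal to vehicle treated cultures.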 The conditions noted are these: S. cerevisiae cln2 rad14 strain, at 50.0 µM, active compounds read high. An outline of the steps: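 Readout is yeast growth inhibition versus vehicle-treated controls, using a strain with cln2 and rad14 alterations exposed to compound.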
Assay [5] can be described thus: NCI Yeast Anticancer Drug Screen. Data for the bub3 strain (AID 167). Particulars: S. cerevisiae bub3 mutant strain, at 50.0 µM, active compounds read high. An outline of the steps: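 Compounds were applied to a genetically altered yeast strain carrying a cell-cycle control defect. Growth inhibition was scored against vehicle-treated controls.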
A short description of assay [6]: NCI Yeast Anticancer Drug Screen. Data for the mlh1 rad18 strain (AID 175). The conditions noted are these: S. cerevisiae mlh1 rad18 strain growth inhibition; at 50.0 µM; active compounds read high. An outline of the steps: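 Genetically defined yeast (DNA repair-deficient) exposed to compounds; growth inhibition determined relative to vehicle.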

SMILES strings stand for the structures. This is part of a sample that, as a whole, favours compounds with a hit. Of some 79,000 tested, about 15% had one in any assay. A number with no mark means an inactive call. The source made the active and inactive calls. No stated cut-off is given here; in the data, active means growth inhibition above about 70%; inactive means the rest.

Take `Cc1ccc(N(C(=O)CC(=O)NN)C(=O)c2ccccc2Cl)cc1`: the growth inhibition in assay [1] was -12.4%; in assay [2] it was -13.6%; in assay [3], -8.25%; in assay [4], 27%; in assay [5], 4%; in assay [6] it was -5.9%.

Turning to `O=C1OC(c2ccccc2Cl)Sc2ccccc21` (stereo unspecified), the growth inhibition in assay [1] is -3.25%; in assay [2], 25.1%; in assay [3] it was 20.1%; in assay [4], -30.7%; in assay [5], 55.8%; in assay [6], 32.8%.

For the molecule `C=CCN1C(=O)c2ccccc2C1=O`, the growth inhibition was 24.3% in assay [1]; -3.2% in assay [2]; 11.6% in assay [3]; 6.85% in assay [4]; 22.6% in assay [5]; 21.6% in assay [6].

For `COC1C(=O)OC(=O)C1OC` (stereo unspecified), the growth inhibition in assay [1] is -73%; in assay [2] it was -15.1%; in assay [3] it was -1.05%; in assay [4], -24.7%; in assay [5], -8.55%; in assay [6] it was 14.9%.

With `Nc1ccc(C(=O)Nc2ccc3c(O)cc(S(=O)(=O)O)cc3c2)cc1`, the growth inhibition in assay [1] is 23.2%; in assay [2], 5.55%; in assay [3] it was 2.65%; in assay [4] it was -6.5%; in assay [5], -10.5%; in assay [6] it was 8.6%.

As for `Cc1c(Cl)ccc2c1NC(=O)C2(O)CC(=O)c1ccc(Cl)cc1Cl` (stereo unspecified), the growth inhibition in assay [1] was 34.4%; in assay [2], 18.7%; in assay [3], 0.1%; in assay [4] it was -13.5%; in assay [5] it was 10.9%; in assay [6], 23.4%.

Regarding `C=C(CC)C(=O)c1ccc(OCC(=O)O)c(Cl)c1Cl`, the growth inhibition in assay [1] is 14.7%; in assay [2] it was -15.9%; in assay [3], 16.6%; in assay [4], 16.1%; in assay [5], 19.8%; in assay [6], -8.35%.

On to `CC(=O)Nc1ccccc1NC1CC(C)N(c2ccccc2)N1C(C)=O` (stereo unspecified), for which the growth inhibition in assay [1] is -10.9%; in assay [2] it was -42.4%; in assay [3], -40.4%; in assay [4], -11.5%; in assay [5], -34.4%; in assay [6], 1.05%.

As for `O=C(OCc1ccccc1)C1(N2CN(C3(C(=O)OCc4ccccc4)CCCC3)CN(C3(C(=O)OCc4ccccc4)CCCC3)C2)CCCC1`, the growth inhibition in assay [1] is -8.05%; in assay [2], -5.7%; in assay [3] it was 2.25%; in assay [4], 16.9%; in assay [5] it was 13.5%; in assay [6], 2.15%.

For `O=C(NC(=O)c1cn(CCN(CCO)C(=O)NCCCCCCNC(=O)N(CCO)CCn2cc(C(=O)NC(=O)OCc3ccccc3)c(=O)[nH]c2=O)c(=O)[nH]c1=O)OCc1ccccc1`, the growth inhibition in assay [1] was -2.5%; in assay [2], 7.05%; in assay [3], -18.9%; in assay [4], -23.9%; in assay [5], 0.9%; in assay [6], -17.9%.

Turning to `O=C(O)/C=C/S(=O)(=O)Cc1ccccc1`, the growth inhibition in assay [1] was 8.7%; in assay [2] it was -6.4%; in assay [3], 2.7%; in assay [4] it was -27.3%; in assay [5], 7.5%; in assay [6], 6.75%.

With `COc1ccc(S(=O)(=O)Oc2ccc(Cl)cc2)cc1`, the growth inhibition in assay [1] was -2.35%; in assay [2], 11.6%; in assay [3], 18.1%; in assay [4] it was -234%; in assay [5] it was 42.5%; in assay [6] it was 9.05%.

`CN(Cc1ccccc1)N=NCc1ccccc1`: the growth inhibition was 15.8% in assay [1]; -15.8% in assay [2]; -20.4% in assay [3]; 3.35% in assay [4]; 3.65% in assay [5]; -9.7% in assay [6].

As for `CC(C)(C)C(C)(C)CC(N)=O`, the growth inhibition in assay [1] was 7.25%; in assay [2] it was -15.7%; in assay [3], -4.3%; in assay [4], -3.6%; in assay [5] it was 10.9%; in assay [6], -9.1%.

Turning to `Clc1cc(Cl)c(SSc2cc(Cl)c(Cl)cc2Cl)cc1Cl`, the growth inhibition in assay [1] was -11.6%; in assay [2], 1.15%; in assay [3] it was -18.1%; in assay [4], -71.5%; in assay [5] it was 0.75%; in assay [6], -22.6%.

Take `CCN(CC)CCOC(c1ccccc1)c1ccccc1`: the growth inhibition in assay [1] is 3.8%; in assay [2] it was -9.75%; in assay [3], -1.2%; in assay [4] it was -10.8%; in assay [5], -0.05%; in assay [6], -11.8%.

For the molecule `CC(=O)c1cccc(NC(=O)Oc2ccc(C(=O)OCc3ccccc3)cc2)c1`, the growth inhibition in assay [1] was 71.2% (active); in assay [2], 88.9% (active); in assay [3], 80.7% (active); in assay [4] it was 42.8%; in assay [5], 92.2% (active); in assay [6] it was 92.9% (active).

As for `[N-]=[N+]=Nc1ccc(S(=O)(=O)Oc2cc(OS(=O)(=O)c3ccc(N=[N+]=[N-])cc3)cc(OS(=O)(=O)c3ccc(N=[N+]=[N-])cc3)c2)cc1`, the growth inhibition in assay [1] is 4%; in assay [2], 16.1%; in assay [3], 10.6%; in assay [4], 8%; in assay [5] it was -5.9%; in assay [6], 14.1%.

Turning to `CCOc1nc2ccc(N)cc2s1`, the growth inhibition in assay [1] was 19.6%; in assay [2], -9.55%; in assay [3], 3.25%; in assay [4] it was -31.9%; in assay [5] it was 11.4%; in assay [6] it was -12.3%.

Take `COCC1OC(n2cc(C)c(=O)n(C)c2=O)CC1OC` (stereo unspecified): the growth inhibition in assay [1] is 1.2%; in assay [2], 7.2%; in assay [3], 19.9%; in assay [4], -7.15%; in assay [5], 24.4%; in assay [6] it was 8%.

For the molecule `CCCCN(CCCC)C(=O)/C=C\C(=O)O`, the growth inhibition in assay [1] is -6.6%; in assay [2], 1%; in assay [3], -0.2%; in assay [4], 28.1%; in assay [5], -1.2%; in assay [6], 4.9%.
